Test results published in ChEMBL document CHEMBL3988442, “University of Dundee, Small-Polar-MMV Screening Library” (2021).
For some assays here: Entries with a potency or affinity are not part of this list.

Columns and labels:
Design in all cases: scale not given: direction of the effect not stated beside the values
[1] = molecular target: Protein translocase subunit SecA (Escherichia coli (strain K12)) (UniProt P10408); assay: Assay to Identify E. coli SecA ATPase Inhibitors; type: functional; conditions: 30 µM
Chain of Protein translocase subunit SecA (Escherichia coli (strain K12)) (P10408 whole entry): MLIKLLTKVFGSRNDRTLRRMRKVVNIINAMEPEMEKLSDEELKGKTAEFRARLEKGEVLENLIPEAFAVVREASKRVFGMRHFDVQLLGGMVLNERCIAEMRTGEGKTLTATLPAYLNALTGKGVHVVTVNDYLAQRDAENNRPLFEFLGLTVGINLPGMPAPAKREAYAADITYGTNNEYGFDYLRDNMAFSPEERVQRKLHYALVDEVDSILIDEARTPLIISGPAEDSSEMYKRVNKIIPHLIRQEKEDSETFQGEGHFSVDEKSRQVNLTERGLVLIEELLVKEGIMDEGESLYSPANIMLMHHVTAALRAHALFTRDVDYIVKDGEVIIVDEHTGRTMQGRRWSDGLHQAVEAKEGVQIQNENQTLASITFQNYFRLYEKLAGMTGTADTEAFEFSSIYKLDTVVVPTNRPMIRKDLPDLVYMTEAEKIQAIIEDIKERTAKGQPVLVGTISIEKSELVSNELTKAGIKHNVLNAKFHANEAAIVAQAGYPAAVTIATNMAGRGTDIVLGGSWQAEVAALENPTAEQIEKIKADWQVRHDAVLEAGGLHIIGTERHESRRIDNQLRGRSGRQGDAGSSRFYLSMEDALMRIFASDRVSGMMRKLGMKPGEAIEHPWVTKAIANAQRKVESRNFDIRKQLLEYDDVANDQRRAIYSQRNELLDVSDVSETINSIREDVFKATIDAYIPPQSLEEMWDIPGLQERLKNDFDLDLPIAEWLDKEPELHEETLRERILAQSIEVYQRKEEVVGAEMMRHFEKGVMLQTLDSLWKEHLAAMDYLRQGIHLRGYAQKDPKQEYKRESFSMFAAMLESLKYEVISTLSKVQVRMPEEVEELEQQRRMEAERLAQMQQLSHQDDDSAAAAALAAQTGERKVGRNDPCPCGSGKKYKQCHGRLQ

[2] = molecular target: T1, Ubiquitin-activating enzyme e1, putative (Leishmania donovani (strain BPK282A1)) (UniProt E9BSI1); assay: Leishmania donovani Ubiquitin Activating Enzyme (LdE1); type: functional; conditions: 30 µM
T1 sequence (whole entry): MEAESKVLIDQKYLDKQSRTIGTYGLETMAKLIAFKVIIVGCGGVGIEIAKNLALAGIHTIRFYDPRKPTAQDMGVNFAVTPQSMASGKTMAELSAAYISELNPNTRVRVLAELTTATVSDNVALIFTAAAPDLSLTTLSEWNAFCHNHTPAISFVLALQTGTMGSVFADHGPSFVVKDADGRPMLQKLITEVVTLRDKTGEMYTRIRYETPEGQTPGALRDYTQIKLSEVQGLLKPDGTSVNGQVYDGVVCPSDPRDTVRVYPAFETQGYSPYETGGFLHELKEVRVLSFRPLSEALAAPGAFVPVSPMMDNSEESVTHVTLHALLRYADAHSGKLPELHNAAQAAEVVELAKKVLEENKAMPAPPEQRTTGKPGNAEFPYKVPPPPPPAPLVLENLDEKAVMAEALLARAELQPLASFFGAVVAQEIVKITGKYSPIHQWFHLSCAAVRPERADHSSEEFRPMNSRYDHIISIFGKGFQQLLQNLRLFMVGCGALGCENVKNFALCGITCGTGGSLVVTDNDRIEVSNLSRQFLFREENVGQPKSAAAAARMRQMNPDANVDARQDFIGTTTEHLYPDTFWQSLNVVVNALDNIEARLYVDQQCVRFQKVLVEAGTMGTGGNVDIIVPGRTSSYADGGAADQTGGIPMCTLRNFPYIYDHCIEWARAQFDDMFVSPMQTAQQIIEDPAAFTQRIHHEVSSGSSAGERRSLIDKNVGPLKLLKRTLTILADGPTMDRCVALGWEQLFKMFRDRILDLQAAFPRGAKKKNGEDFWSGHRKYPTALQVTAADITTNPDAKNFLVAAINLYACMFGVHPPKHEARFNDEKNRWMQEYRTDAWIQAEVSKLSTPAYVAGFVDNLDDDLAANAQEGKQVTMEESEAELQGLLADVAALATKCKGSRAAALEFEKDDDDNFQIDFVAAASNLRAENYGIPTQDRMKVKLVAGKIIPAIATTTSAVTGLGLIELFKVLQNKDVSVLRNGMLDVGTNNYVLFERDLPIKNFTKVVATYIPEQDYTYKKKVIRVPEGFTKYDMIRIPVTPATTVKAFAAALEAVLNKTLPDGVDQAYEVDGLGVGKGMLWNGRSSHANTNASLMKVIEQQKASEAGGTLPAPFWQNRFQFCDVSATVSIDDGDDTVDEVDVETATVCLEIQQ

[3] = molecular target: AMP-activated protein kinase, AMPK (Homo sapiens) (UniProt P54646+O43741+P54619+Q9UGJ0+Q9Y478+Q13131+Q9UGI9); assay: AMP-dependent Kinase enzyme assay. An in vitro enzyme assay that detects ADP turnover that is directly proportional to AMPK activity. This uses naive AMPK that is activated during the assay with MK-8722; type: functional; conditions: 30 µM
[4] = molecular target: Sialic acid-binding Ig-like lectin 9 (Homo sapiens) (UniProt Q9Y336); assay: Hs-Siglec9 ALPHAscreen SOP 20170721; conditions: 10 µM
Chain of Sialic acid-binding Ig-like lectin 9 (Homo sapiens) (Q9Y336 whole entry): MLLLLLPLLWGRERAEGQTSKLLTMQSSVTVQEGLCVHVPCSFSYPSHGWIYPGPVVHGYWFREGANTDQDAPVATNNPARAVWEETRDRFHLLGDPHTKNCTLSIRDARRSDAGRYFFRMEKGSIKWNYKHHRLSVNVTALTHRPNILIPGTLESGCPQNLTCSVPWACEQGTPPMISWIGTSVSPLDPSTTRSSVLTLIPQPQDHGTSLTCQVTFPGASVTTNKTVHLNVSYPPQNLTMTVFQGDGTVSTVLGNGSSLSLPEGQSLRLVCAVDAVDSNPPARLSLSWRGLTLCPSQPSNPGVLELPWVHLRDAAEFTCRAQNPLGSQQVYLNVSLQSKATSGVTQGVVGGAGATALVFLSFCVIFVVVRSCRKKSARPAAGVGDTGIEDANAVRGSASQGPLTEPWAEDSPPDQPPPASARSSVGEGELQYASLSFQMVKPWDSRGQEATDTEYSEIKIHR

Trypanosoma cruzi = assay: Trypanosoma cruzi phosphomannomutase and mannose-1-phosphate guanylyltransferase assay; type: functional; conditions: 10 µM
[5] = molecular target: T2, Arginase-2, mitochondrial (Homo sapiens) (UniProt P78540); assay: in vitro enzyme assay to detect the production of urea directly proportional to the activity of Arginase II; type: functional; conditions: 33.3 µM; also: in the data most compounds retested in dose-response had high values
T2 sequence (whole entry): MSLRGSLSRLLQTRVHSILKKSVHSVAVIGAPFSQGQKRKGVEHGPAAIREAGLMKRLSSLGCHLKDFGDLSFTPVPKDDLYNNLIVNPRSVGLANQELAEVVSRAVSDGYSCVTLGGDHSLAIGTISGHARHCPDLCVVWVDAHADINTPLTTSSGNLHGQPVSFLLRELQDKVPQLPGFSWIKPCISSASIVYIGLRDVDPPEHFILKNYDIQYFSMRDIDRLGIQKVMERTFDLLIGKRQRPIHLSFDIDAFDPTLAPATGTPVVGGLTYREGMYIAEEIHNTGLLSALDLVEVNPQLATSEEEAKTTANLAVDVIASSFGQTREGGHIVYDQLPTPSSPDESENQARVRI

[6] = molecular target: T3, Proteasome subunit beta (Trypanosoma cruzi) (UniProt O96673); assay: Trypanosoma cruzi proteasome chymotrypsin-like activity (TcProtChymo) assay.; also: in the data most compounds retested in dose-response had high values; type: functional; conditions: 9.37 µM
T3 sequence (whole entry): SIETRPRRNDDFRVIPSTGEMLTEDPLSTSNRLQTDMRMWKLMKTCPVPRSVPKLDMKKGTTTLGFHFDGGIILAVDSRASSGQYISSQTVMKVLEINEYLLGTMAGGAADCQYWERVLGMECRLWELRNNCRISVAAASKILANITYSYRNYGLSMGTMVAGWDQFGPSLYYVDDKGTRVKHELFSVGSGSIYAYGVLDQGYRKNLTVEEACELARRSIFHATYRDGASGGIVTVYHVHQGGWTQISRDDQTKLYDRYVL

Homo sapiens = species on record: Homo sapiens; assay: To identify inhibition of the IFN signalling (Jak-Stat) pathway via expression of an eGFP reporter gene under the control of an IFN-stimulated response element (ISRE) containing MxA promoter.; type: functional; conditions: 30 µM
[7] = molecular target: T4, Tyrosyl-tRNA synthetase, putative (Trypanosoma cruzi (strain CL Brener)) (UniProt Q4DSP6); assay: Trypanosoma cruzi tyrosyl tRNA synthetase (TcYRS) _High Tyrosine SOP; type: functional; conditions: 30 µM; also: in the data most compounds retested in dose-response had high values
T4 sequence (whole entry): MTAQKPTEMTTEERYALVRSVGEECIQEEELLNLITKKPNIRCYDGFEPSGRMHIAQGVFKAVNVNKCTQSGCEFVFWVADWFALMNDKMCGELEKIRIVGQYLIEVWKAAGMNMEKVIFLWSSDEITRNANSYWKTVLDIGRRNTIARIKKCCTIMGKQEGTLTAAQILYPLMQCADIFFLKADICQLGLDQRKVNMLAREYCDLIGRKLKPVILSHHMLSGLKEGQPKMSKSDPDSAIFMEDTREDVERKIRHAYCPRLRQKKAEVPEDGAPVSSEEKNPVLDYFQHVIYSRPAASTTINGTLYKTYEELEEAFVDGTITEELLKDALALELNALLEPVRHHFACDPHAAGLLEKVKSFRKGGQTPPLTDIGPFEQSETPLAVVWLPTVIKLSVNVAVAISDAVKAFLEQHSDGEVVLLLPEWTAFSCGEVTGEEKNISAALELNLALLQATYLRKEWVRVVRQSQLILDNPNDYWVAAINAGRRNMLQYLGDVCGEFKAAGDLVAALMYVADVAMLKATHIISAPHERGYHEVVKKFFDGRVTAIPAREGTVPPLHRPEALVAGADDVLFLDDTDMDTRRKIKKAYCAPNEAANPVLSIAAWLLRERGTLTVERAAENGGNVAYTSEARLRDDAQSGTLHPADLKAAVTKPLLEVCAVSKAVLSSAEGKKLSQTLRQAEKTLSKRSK

[8] = molecular target: T4, Tyrosyl-tRNA synthetase, putative (Trypanosoma cruzi (strain CL Brener)); assay: Trypanosoma cruzi tyrosyl tRNA synthetase (TcYRS) SOP; type: functional; conditions: 30 µM
[9] = molecular target: Chromo domain-containing protein 1 (Saccharomyces cerevisiae (strain ATCC 204508 / S288c) (Baker's yeast)) (UniProt P32657); assay: ScCHD-1 Enzyme Inhibition Assay; type: functional; conditions: 30 µM; also: in the data most compounds retested in dose-response had high values
Chain of Chromo domain-containing protein 1 (Saccharomyces cerevisiae (strain ATCC 204508 / S288c) (Baker's yeast)) (P32657 whole entry, the tested form may be a part): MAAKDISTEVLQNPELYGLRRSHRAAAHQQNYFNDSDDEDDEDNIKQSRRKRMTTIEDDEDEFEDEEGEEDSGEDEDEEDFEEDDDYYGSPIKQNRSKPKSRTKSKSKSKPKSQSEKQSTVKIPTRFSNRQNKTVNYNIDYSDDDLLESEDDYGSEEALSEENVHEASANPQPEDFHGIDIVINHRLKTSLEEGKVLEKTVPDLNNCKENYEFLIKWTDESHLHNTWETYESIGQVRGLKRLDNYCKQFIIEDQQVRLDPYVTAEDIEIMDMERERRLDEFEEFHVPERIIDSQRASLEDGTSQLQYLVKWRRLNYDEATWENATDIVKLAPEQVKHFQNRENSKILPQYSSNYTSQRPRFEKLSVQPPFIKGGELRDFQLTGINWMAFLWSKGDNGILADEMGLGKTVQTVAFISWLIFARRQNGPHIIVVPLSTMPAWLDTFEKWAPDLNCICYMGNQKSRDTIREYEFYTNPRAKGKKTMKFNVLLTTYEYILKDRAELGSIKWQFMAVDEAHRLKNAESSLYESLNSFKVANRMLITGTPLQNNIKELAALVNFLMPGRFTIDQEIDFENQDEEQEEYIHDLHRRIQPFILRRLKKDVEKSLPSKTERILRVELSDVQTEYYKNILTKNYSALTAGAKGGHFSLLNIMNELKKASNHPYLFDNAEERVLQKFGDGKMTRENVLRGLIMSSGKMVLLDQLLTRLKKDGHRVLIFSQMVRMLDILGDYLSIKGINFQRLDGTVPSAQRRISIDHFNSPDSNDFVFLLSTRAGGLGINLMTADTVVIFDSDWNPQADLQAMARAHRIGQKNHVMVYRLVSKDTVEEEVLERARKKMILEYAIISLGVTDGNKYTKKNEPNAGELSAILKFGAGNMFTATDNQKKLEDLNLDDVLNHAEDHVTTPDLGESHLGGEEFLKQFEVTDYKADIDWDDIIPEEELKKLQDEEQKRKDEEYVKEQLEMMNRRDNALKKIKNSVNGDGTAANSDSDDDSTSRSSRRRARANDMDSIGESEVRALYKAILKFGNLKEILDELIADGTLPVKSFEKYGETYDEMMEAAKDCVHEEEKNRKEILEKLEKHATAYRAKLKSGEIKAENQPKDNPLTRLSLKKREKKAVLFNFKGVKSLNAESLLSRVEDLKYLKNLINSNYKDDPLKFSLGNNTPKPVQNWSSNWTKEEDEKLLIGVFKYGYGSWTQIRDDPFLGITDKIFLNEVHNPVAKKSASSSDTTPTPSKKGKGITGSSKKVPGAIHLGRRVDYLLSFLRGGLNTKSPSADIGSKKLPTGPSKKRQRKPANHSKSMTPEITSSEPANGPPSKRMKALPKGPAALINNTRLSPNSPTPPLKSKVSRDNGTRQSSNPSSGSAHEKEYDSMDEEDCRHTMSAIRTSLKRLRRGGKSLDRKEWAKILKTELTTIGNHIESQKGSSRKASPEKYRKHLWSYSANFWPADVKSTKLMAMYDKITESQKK

| SMILES | Percent Effect [1] [%] | Percent Effect [2] [%] | Percent Effect [3] [%] | Percent Effect [4] [%] | Percent Effect (Trypanosoma cruzi) [%] | Percent Effect [5] [%] | Percent Effect [6] [%] | Percent Effect (Homo sapiens) [%] | Percent Effect [7] [%] | Percent Effect [8] [%] | Percent Effect [9] [%] |
| --- | --- | --- | --- | --- | --- | --- | --- | --- | --- | --- | --- |
| Cc1ccc(C(=O)NC2CCN(C(=O)Nc3ccccn3)CC2)o1 | -3.11 | 10.4 | -3.63 | -17.5 | -7.15 | -2.32 | 6.71 | 9.29 | 2.86 | 14.1 | -18.9 |
| Cc1nc(C)c(C(=O)N2CCCC2c2nnc3n2CCCCC3)s1 (configuration not stated) | -2.68 | 13.5 | -4.05 | 1.58 | 0.586 | 5.42 | 14.3 | 3.62 | 11.9 | 11 | -0.436 |
| CC(CN1CCOCC1)NC(=O)NCc1ccc(Cl)s1 (configuration not stated) | 0.411 | 10.5 | 7.25 | 0.82 | -2.63 | -2.37 | 15.8 | 5.71 | 8.51 | 20.8 | -3.24 |
| O=C(N[C@@H]1CN(Cc2cccs2)[C@@H]2CCCO[C@@H]21)C1CC1 | 2.58 | 8 | 2.54 | 23.2 | -7.34 | -53.6 | 13.3 | 1.32 | 2.08 | 20 | -6.29 |
| Cn1ccnc1CN1CCCN(C(=O)c2ccc(Cl)o2)CC1 | -4.86 | 0 | -1.55 | 4.15 | 1.4 | 1.44 | 3.13 | -16.8 | 2.46 | 1.24 | 0.744 |
| CC(=O)N1CC(=O)N(c2ccccc2)CC12CCN(Cc1nccs1)C2 (configuration not stated) | 3.29 | 10.7 | 3.41 | -1.44 | -5.02 | -54.3 | 7.69 | -3.63 | 7.29 | 30 | -7.28 |
| CSc1ccc(C(CN)N2CCc3sccc3C2)cc1 (configuration not stated) | 0.534 | -15.8 | -4.11 | -9.22 | 3.6 | -5.92 | 6.42 | 39.7 | 17 | 28.6 | 1.73 |
| Cc1cc(NC(=O)NCCc2ccsc2)n(C)n1 | -0.993 | 15.3 | -5.89 | 15.8 | 0.291 | -0.883 | 20.7 | -9.26 | 1.05 | 10.3 | 85 |
| CC(NC(=O)N(C)Cc1ccsc1)c1ccc2c(c1)NC(=O)CO2 (configuration not stated) | -2.37 | 13.2 | 0.427 | 7.9 | 6.39 | 1.15 | 8.52 | 9.49 | 5.39 | 19.5 | -10.1 |
| NC(=O)c1cccc(CC2CCN(C(=O)CO)C2)c1 (configuration not stated) | -1.68 | 19.2 | 10.3 | 10.6 | 3.33 | -0.909 | 15.4 | 2.47 | 4.3 | 17.5 | -3.86 |
| Cc1n[nH]c(C2CN(C(=O)c3ccnc(C4CC4)n3)CCO2)n1 (configuration not stated) | -1.78 | 10.4 | 5.44 | 10.3 | -0.0979 | 5.26 | 9.78 | -6.73 | 5.71 | -23.5 | -12.2 |
| Cc1cc(CN(C)C(=O)NCc2cccc(N3CCCC3=O)c2)no1 | -4.74 | 7.59 | -1.15 | 7.78 | 6.14 | -4.94 | -4.5 | -10.2 | 1.48 | 1.27 | -1.62 |
| Clc1ccc(-n2cc(CNC3CCc4ncnn4C3)cn2)cc1 (configuration not stated) | -0.3 | 1.27 | 7.38 | 3.29 | -2.36 | 1.5 | 10.6 | 7.5 | 2.08 | 10.1 | -1.43 |
| O=C1CC(c2cccc(O)c2)c2c(c(C(=O)O)cn2-c2ccccc2)N1 (configuration not stated) | -3.46 | 1.33 | -385 | 1.46 | -3.34 | -5.81 | 14.6 | 7.35 | 0 | -5.13 | -11.7 |
| Cc1nccc(-c2cccc(NCC(=O)N3CCc4sccc4C3)c2)n1 | -1.56 | 2.63 | 49.8 | -3.82 | 4.76 | -1.8 | 6.68 | -23.6 | 11.3 | 30.9 | -8.23 |
| COc1ccc(NC(=O)c2ccc[nH]2)c(N2CCN(C(C)=O)CC2)n1 | -1.32 | 10.8 | -4.59 | -2.38 | 0.781 | 37.1 | 7.18 | -7.2 | 6.93 | 13.4 | -6.01 |
| O=C(NCCCN1CCOCC1)c1cc(-c2ccc3c(c2)CCO3)n[nH]1 | -5.47 | -20 | -0.583 | 0.426 | 2.36 | -15 | 12.2 | -4.93 | 1.06 | -2.56 | -5.21 |
| OC1CCCN(Cc2c(-c3ccco3)[nH]c3ncccc23)C1 (configuration not stated) | -4.22 | 25.7 | -13.3 | 19 | 2.17 | -1.16 | 11.1 | 20.3 | 6.45 | 19.5 | -18.1 |
| O=S(=O)(CCNCc1ccc2c(c1)CCO2)N1CCOCC1 | -6.32 | -2.7 | -3.09 | 10.1 | -3.67 | -3.33 | 11.7 | -0.791 | -0.529 | -4.88 | -4.8 |
| CCCn1c(C)cc(C(=O)CN2C(=O)c3ccccc3CS2(=O)=O)c1C | 2.47 | -18.9 | -2.92 | 7.94 | 0 | 1.91 | 14.7 | 21.2 | -10.1 | 0 | 8.3 |
| CCn1c(CN(C)C)nnc1C1CCN(c2ccnc(C)c2)CC1 | -0.496 | 6.94 | -2.58 | -2.36 | -1.85 | 2.65 | 21.1 | -1.07 | 5.26 | 5.13 | -1.27 |
| CNc1nc(C)c(C(=O)N2CCCCC2CN2CCCCCC2)s1 (configuration not stated) | -4.61 | 21.3 | -1.92 | 0.892 | 3.74 | -1.63 | 8.72 | -1.85 | 11.7 | 19.2 | -9.37 |
